# Measured values reported in publication PMC7862700, “An all-to-all approach to the identification of sequence-specific readers for epigenetic DNA modifications on cytosine”.
# Assays:
# Assay in all cases: DAPPL (digital affinity profiling via proximity ligation, sequencing); 10 mM Tris-HCl pH 7.5, 50 mM NaCl, 1 mM DTT, 4% glycerol, room temperature, 30 min; GST-TFs on glutathione beads, 16-mer random dsDNA library, 0.1% formaldehyde crosslink after washing; high values mean tight binding
# FEV = target: T1, FEV (Homo sapiens, UniProt Q99581 1-238); conditions: protein: recombinant; tags: N-terminal GST; dsDNA, one strand shown
# T1 sequence: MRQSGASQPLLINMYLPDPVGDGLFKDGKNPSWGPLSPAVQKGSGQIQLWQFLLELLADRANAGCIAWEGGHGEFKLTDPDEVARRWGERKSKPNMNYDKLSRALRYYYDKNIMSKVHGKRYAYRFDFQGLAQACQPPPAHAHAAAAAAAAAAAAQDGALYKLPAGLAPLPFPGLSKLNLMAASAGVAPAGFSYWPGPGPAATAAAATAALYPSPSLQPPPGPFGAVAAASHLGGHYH
# Summary of the method: (§1)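 Beads coated with glutathione captured GST-fused human transcription factors that had been expressed in yeast, and the factors were then given DNA barcodes and pooled with a tag-only sample. The pools were incubated with 200 nmole of a random double-stranded 16-mer DNA library in Tris/NaCl/DTT/glycerol buffer for 30 min at room temperature, washed, crosslinked with 0.1% formaldehyde and proximity-ligated with BsaI/T4 ligase at 37 °C for 1 h. PCR amplification and Illumina NextSeq500 sequencing came last. Binding signal is each hexamer's read frequency for a factor divided by its frequency for the tag-only sample.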
# ETV5 = ETV5 (Homo sapiens, UniProt P41161 1-510); conditions: protein: recombinant; tags: N-terminal GST; dsDNA, one strand shown
# Summary of the method: as §1
# HSF1 = HSF1 (Homo sapiens, UniProt Q00613 1-529); conditions: protein: recombinant; tags: N-terminal GST; chain copies: 3; dsDNA, one strand shown
# Summary of the method: as §1
# SPIC = target: T2, SPIC (Homo sapiens, UniProt Q8N5J4 1-248); conditions: protein: recombinant; tags: N-terminal GST; dsDNA, one strand shown
# T2 sequence: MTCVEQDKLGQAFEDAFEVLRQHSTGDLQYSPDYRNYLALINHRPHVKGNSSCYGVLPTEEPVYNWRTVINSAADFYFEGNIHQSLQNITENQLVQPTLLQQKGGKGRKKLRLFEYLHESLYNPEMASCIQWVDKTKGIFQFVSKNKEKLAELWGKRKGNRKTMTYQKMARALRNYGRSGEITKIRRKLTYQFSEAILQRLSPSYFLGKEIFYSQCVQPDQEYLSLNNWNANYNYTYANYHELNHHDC
# Summary of the method: as §1
# ELF4 = ELF4 (Homo sapiens, UniProt Q99607 1-663); conditions: protein: recombinant; tags: N-terminal GST; dsDNA, one strand shown
# Summary of the method: as §1
# ELK4 = target: T3, ELK4 (Homo sapiens, UniProt P28324-2 1-405); conditions: protein: recombinant; tags: N-terminal GST; dsDNA, one strand shown
# T3 sequence: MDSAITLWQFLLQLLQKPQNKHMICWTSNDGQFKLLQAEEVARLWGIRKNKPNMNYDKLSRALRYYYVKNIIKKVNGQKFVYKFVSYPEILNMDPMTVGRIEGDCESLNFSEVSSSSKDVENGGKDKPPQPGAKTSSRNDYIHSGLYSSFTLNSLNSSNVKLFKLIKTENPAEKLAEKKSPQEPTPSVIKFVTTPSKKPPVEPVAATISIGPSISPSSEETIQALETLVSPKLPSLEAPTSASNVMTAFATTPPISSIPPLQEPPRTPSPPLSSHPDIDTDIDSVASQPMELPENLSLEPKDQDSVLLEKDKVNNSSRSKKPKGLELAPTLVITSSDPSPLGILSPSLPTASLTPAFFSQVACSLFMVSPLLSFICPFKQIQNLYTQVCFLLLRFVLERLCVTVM
# Summary of the method: as §1
# ETV2 = target: T4, ETV2 (Homo sapiens, UniProt O00321 1-342); conditions: protein: recombinant; tags: N-terminal GST; dsDNA, one strand shown
# T4 sequence: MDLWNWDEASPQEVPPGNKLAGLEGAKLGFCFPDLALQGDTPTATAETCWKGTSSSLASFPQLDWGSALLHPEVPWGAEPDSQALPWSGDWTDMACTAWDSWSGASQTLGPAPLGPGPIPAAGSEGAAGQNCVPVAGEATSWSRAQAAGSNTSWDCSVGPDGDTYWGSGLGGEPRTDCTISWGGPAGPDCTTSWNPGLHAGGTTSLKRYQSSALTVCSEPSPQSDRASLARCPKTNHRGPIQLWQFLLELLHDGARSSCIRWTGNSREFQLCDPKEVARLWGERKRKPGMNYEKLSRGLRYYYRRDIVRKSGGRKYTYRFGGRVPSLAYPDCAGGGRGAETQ
# Summary of the method: as §1
# ELF3 = target: T5, ELF3 (Homo sapiens, UniProt P78545 1-371); conditions: protein: recombinant; tags: N-terminal GST; dsDNA, one strand shown
# T5 sequence: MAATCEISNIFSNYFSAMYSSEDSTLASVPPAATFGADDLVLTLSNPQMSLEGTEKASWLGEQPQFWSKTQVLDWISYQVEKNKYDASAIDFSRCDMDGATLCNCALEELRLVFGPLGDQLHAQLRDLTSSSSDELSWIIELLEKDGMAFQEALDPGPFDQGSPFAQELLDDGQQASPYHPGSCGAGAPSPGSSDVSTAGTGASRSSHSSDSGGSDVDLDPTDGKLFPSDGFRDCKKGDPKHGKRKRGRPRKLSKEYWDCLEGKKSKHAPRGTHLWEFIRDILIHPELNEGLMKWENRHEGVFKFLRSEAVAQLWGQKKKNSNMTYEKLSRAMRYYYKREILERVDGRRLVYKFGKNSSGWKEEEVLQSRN
# Summary of the method: as §1
# CRX = CRX (Homo sapiens, UniProt O43186 1-299); conditions: protein: recombinant; tags: N-terminal GST; dsDNA, one strand shown
# Summary of the method: as §1
# ETV1 = ETV1 (Homo sapiens, UniProt P50549 1-477); conditions: protein: recombinant; tags: N-terminal GST; dsDNA, one strand shown
# Summary of the method: as §1
# ERF = target: T6, ERF (Homo sapiens, UniProt P50548 1-548); conditions: protein: recombinant; tags: N-terminal GST; dsDNA, one strand shown
# T6 sequence: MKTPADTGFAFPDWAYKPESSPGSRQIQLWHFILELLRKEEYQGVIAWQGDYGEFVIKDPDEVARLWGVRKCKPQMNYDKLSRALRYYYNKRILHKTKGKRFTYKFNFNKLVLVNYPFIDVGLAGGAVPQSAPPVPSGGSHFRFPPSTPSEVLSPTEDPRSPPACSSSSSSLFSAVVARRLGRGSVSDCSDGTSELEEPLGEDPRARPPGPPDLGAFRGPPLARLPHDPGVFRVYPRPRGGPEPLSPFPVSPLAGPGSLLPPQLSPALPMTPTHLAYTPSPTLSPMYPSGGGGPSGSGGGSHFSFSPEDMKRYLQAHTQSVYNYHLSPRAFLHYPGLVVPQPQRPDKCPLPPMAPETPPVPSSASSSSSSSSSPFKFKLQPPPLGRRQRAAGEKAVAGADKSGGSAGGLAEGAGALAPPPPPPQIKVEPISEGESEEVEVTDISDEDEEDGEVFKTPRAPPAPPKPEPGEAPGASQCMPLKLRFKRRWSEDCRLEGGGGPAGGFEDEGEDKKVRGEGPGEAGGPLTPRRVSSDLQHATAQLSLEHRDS
# Summary of the method: as §1
# ETV3L = target: T7, ETV3L (Homo sapiens, UniProt Q6ZN32 1-361); conditions: protein: recombinant; tags: N-terminal GST; dsDNA, one strand shown
# T7 sequence: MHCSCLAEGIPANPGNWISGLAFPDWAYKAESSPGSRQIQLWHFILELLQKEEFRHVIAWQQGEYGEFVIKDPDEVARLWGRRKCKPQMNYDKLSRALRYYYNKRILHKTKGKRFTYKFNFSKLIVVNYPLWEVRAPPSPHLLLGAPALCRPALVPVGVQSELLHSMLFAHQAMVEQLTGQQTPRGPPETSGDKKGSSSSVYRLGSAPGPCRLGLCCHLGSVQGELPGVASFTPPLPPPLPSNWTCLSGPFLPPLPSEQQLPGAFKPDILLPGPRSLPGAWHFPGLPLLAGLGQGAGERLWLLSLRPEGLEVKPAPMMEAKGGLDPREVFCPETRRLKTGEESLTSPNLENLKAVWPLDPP
# Summary of the method: as §1
# ETS2 = target: T8, ETS2 (Homo sapiens, UniProt P15036 1-469); conditions: protein: recombinant; tags: N-terminal GST; dsDNA, one strand shown
# T8 sequence: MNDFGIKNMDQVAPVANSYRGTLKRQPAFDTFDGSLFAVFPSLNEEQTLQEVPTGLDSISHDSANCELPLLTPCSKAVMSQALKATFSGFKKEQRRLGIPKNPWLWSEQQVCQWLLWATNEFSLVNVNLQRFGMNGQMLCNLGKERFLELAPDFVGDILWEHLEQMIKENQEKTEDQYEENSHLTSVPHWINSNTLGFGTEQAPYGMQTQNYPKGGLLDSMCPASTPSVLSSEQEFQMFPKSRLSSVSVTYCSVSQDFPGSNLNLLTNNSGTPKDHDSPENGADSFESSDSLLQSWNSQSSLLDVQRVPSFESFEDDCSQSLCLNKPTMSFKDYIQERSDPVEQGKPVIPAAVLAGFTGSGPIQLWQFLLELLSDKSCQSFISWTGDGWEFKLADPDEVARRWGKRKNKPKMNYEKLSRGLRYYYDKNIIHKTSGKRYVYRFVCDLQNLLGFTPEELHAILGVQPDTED
# Summary of the method: as §1
# SPDEF = target: T9, SPDEF (Homo sapiens, UniProt O95238 1-335); conditions: protein: recombinant; tags: N-terminal GST; dsDNA, one strand shown
# T9 sequence: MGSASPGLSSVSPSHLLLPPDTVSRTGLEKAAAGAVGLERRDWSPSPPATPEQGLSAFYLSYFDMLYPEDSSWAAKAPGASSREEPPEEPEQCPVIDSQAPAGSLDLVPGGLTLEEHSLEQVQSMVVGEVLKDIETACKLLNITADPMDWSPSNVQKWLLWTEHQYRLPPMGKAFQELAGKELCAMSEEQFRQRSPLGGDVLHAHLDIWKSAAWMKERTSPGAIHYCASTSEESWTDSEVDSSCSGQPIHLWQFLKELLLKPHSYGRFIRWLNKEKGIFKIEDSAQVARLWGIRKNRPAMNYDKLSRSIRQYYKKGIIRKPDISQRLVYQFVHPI
# Summary of the method: as §1
# ETV7 = target: T10, ETV7 (Homo sapiens, UniProt Q9Y603 1-341); conditions: protein: recombinant; tags: N-terminal GST; dsDNA, one strand shown
# T10 sequence: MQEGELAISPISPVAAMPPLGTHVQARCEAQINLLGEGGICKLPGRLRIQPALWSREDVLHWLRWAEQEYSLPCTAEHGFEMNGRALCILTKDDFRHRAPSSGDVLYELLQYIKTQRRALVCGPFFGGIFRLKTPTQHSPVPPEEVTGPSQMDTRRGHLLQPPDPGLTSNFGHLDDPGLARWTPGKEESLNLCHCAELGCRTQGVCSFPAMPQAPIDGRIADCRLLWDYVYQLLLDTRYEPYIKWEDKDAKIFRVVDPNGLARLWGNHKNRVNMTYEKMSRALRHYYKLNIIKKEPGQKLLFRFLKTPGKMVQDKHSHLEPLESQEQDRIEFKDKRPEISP
# Summary of the method: as §1
# ELF5 = target: T11, ELF5 (Homo sapiens, UniProt Q9UKW6-2 1-255); conditions: protein: recombinant; tags: N-terminal GST; dsDNA, one strand shown
# T11 sequence: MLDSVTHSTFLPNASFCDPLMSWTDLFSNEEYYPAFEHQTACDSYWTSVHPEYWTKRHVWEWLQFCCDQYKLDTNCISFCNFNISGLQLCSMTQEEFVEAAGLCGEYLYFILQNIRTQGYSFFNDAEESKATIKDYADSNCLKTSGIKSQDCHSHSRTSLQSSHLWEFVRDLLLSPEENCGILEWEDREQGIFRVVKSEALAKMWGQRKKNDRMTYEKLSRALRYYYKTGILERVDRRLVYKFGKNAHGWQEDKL
# Summary of the method: as §1
# ETV3 = target: T12, ETV3 (Homo sapiens, UniProt P41162-2 1-143); conditions: protein: recombinant; tags: N-terminal GST; dsDNA, one strand shown
# T12 sequence: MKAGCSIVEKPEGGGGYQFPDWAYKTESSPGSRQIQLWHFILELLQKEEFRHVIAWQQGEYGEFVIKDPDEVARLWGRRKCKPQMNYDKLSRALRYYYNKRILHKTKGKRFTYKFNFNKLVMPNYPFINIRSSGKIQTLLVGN
# Summary of the method: as §1
# ETV6 = ETV6 (Homo sapiens, UniProt P41212 1-452); conditions: protein: recombinant; tags: N-terminal GST; dsDNA, one strand shown
# Summary of the method: as §1
# Chain of ETV5 (P41161 whole entry): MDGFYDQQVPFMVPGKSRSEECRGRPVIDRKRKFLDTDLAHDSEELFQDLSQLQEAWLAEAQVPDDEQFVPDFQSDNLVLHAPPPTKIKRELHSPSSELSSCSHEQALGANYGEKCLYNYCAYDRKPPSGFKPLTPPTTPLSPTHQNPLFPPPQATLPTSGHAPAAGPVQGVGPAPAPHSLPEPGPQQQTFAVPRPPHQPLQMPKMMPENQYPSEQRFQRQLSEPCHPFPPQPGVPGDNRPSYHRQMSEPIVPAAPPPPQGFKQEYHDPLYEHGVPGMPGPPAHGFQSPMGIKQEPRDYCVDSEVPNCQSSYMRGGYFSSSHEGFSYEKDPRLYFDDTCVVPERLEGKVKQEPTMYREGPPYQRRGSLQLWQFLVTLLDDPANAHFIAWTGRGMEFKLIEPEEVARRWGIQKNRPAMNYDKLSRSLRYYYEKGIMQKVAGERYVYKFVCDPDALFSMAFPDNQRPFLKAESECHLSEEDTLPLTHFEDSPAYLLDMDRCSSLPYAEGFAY
# Chain of HSF1 (Q00613 whole entry): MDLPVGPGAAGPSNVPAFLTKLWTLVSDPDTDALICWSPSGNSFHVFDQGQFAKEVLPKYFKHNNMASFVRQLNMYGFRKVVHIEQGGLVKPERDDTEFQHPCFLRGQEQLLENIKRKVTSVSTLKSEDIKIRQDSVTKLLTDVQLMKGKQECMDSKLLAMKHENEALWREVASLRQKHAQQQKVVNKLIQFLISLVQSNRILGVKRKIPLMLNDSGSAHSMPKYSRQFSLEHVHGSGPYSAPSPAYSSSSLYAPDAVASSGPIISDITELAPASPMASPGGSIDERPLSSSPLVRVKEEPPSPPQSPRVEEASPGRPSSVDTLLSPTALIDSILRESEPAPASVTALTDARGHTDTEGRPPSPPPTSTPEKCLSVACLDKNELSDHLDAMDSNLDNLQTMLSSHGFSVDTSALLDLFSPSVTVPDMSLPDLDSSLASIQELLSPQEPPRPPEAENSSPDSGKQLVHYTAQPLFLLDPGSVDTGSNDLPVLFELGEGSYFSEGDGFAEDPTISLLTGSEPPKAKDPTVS
# Chain of ETV6 (P41212 whole entry): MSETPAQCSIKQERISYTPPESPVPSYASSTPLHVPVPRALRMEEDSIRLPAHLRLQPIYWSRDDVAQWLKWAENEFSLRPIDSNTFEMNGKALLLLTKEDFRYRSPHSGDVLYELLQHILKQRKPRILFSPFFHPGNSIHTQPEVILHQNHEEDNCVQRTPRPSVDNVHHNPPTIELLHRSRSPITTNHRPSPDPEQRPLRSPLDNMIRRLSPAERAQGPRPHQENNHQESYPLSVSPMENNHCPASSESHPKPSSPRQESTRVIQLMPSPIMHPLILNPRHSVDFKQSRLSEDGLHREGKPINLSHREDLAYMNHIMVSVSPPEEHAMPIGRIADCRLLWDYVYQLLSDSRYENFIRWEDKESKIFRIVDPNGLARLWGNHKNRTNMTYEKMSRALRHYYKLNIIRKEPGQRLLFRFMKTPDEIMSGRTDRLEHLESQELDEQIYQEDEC
# Chain of ELF4 (Q99607 whole entry): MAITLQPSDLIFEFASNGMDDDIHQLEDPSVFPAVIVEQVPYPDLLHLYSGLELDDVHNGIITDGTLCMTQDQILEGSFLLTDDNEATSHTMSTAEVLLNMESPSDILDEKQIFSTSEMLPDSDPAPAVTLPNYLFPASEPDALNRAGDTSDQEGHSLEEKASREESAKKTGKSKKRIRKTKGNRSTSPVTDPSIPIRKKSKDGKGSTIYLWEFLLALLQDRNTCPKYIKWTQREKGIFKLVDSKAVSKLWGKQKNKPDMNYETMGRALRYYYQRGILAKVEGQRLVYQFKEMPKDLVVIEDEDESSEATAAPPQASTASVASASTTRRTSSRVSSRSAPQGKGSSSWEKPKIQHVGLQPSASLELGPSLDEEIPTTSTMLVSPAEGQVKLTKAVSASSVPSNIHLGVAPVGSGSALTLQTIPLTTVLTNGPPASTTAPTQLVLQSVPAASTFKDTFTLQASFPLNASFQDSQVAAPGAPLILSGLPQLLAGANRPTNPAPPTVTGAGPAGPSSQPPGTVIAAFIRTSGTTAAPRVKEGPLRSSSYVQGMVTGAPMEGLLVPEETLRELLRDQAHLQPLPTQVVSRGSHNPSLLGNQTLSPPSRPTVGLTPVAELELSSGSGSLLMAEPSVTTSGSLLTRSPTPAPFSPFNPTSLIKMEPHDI
# Chain of CRX (O43186 whole entry): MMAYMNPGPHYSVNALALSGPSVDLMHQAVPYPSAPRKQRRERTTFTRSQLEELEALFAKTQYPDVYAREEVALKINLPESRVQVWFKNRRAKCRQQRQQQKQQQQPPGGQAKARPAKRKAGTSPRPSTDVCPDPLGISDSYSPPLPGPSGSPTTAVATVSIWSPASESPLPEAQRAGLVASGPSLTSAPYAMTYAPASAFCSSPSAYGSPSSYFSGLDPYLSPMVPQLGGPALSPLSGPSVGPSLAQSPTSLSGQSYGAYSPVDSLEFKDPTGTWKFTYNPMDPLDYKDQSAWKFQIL
# Chain of ETV1 (P50549 whole entry): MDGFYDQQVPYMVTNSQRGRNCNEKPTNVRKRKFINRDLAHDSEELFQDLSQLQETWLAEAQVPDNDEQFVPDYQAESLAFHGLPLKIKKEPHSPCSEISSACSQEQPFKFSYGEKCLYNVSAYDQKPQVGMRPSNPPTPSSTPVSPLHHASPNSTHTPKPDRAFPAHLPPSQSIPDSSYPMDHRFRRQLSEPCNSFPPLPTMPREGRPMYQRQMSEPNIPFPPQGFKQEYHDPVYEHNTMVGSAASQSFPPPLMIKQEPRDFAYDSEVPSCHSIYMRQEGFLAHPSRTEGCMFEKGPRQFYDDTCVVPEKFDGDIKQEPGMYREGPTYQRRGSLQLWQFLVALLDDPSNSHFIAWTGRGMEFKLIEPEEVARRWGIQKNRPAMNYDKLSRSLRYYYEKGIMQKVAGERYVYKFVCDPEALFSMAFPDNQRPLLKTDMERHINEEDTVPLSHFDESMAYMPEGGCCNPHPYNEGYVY
sequence,measurement,setting,value
TTACCG,binding signal,FEV,"1.26 fold enrichment (6-mer frequency, TF over GST control)"
same,binding signal,ETV5,"1.23 fold enrichment (6-mer frequency, TF over GST control)"
same,binding signal,HSF1,"1.25 fold enrichment (6-mer frequency, TF over GST control)"
same,binding signal,SPIC,"1.16 fold enrichment (6-mer frequency, TF over GST control)"
same,binding signal,ELF4,"1.13 fold enrichment (6-mer frequency, TF over GST control)"
same,binding signal,ELK4,"1.16 fold enrichment (6-mer frequency, TF over GST control)"
same,binding signal,ETV2,"1.12 fold enrichment (6-mer frequency, TF over GST control)"
same,binding signal,ELF3,"1.2 fold enrichment (6-mer frequency, TF over GST control)"
same,binding signal,CRX,"1.74 fold enrichment (6-mer frequency, TF over GST control)"
same,binding signal,ETV1,"1.14 fold enrichment (6-mer frequency, TF over GST control)"
same,binding signal,ERF,"1.05 fold enrichment (6-mer frequency, TF over GST control)"
same,binding signal,ETV3L,"1.03 fold enrichment (6-mer frequency, TF over GST control)"
same,binding signal,ETS2,"1.19 fold enrichment (6-mer frequency, TF over GST control)"
same,binding signal,SPDEF,"1.21 fold enrichment (6-mer frequency, TF over GST control)"
same,binding signal,ETV7,"1.17 fold enrichment (6-mer frequency, TF over GST control)"
same,binding signal,ELF5,"1.3 fold enrichment (6-mer frequency, TF over GST control)"
same,binding signal,ETV3,"1.23 fold enrichment (6-mer frequency, TF over GST control)"
same,binding signal,ETV6,"1.25 fold enrichment (6-mer frequency, TF over GST control)"
